# Source: PubChem (Broad Institute)
# Pf Dd2 growth = blocks growth of Plasmodium falciparum Dd2 parasites | P. falciparum Dd2 growth, SYBR Green, 72 h; active compounds read low | activity change, % at 10 µM | 94,000 compounds, 2.3% hits | AID 1159554; in the data active = activity change below about -80%; inconclusive = no clear call, values can overlap the other calls
# C diff growth = inhibitors of Clostridium difficile growth; Clostridium difficile clinical isolate growth, OD600, 24 h; active compounds read low; growth activity, negative = inhibition, % at 16 µg/mL (by protocol); 86,000 compounds, 0.25% hits; AID 1259249;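 active = mean growth activity at or below -80% and every replicate also at or below -80%; inconclusive = mean at or below -80% but some replicate above -80%; inactive = mean growth activity above -80%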;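 also: 0% = DMSO wells and -100% = levofloxacin 16 µg/mL wells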
# T cruzi growth-1 = T. cruzi proliferation inhibition; T. cruzi beta-gal in NIH3T3, GalScreen luminescence, 90 h; inhibition, % at 8.34 µM; 77,000 compounds, 5.9% hits;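 active = mean inhibition above about 93%, with at least 55% of replicates each passing it, limit read from the data, passing the limit was not always enough; inconclusive = only one of those two conditions holds; inactive = neither condition holds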
# T cruzi growth-2 = Trypanosoma cruzi proliferation inhibition; AID 651739; shares compounds with T cruzi growth-1; 5,600 compounds, 72% hits; T. cruzi beta-gal in NIH3T3, GalScreen luminescence, 90 h; inhibition, % at 8.35 µM;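 active = mean replicate inhibition above about 95% and at least 55% of replicates individually reaching it, limit read from the data; inconclusive = only one of the two criteria is met; inactive = neither criterion is met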
# T cruzi growth-3 = Trypanosoma cruzi proliferation inhibition; shares compounds with T cruzi growth-1; 5,600 compounds, 21% hits; T. cruzi beta-gal in NIH3T3, GalScreen luminescence, 90 h; inhibition, % at 2.09 µM;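 active = mean inhibition above about 95%, with at least 55% of replicates also reaching it, limit read from the data; inconclusive = meets just one of the two conditions; inactive = meets neither condition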;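 also: plate controls were neutral control median for no effect and positive control median for full effect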
# 3T3 cytotox = NIH/3T3 (mouse) viability loss. NIH/3T3 viability, CellTiter-Glo ATP luminescence, 90 h. 5,600 compounds, 14% hits. cytotoxicity (signal decrease), % at 8.35 µM. shares compounds with T cruzi growth-1. AID 651742;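 active = mean signal decrease across replicates above about 35% based on untreated-well scatter, with enough replicates individually passing, limit read from the data; inconclusive = no rule stated though some were filed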;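 also: 0% = median of neutral control wells and 100% = median of positive control wells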
# 3T3 cytotox 2 = NIH/3T3 (mouse) viability loss. shares compounds with T cruzi growth-1. NIH/3T3 viability, CellTiter-Glo ATP luminescence, 90 h. inhibition, % at 24.9 µM. 5,600 compounds, 56% hits;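 active = mean loss of cell viability signal at or above a set limit, and enough replicates individually reaching it; inconclusive = meets only the mean limit or only the replicate share; inactive = meets neither condition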;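 also: 0% = median of neutral control wells and 100% = median of positive control wells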
# Numbers without * were called inactive; ? = inconclusive; nt = no result shown; + = active, no number. Only some compounds are listed: those with a hit (about 6.7% of all), similar ones and a draw of the others.
SMILES,Pf Dd2 growth,C diff growth,T cruzi growth-1,T cruzi growth-2,T cruzi growth-3,3T3 cytotox,3T3 cytotox 2
CC=Cc1ccc2n(c1=O)C[C@H]1[C@H](CO)[C@@H](C(=O)OC)[C@@H]2N1C(=O)CC (mixture of isomers),nt,-1,30,nt,nt,nt,nt
COC(=O)[C@H]1[C@H](CO)[C@H]2Cn3c(cccc3=O)[C@@H]1N2Cc1nccs1,nt,8,-51,nt,nt,nt,nt
COC(=O)[C@H]1[C@H](CO)[C@H]2Cn3c(ccc(-c4ccccc4F)c3=O)[C@@H]1N2CC1CCCC1,nt,-9,+,55,-7,2,45*
O=C(O)[C@@H]1[C@@H](CO)[C@@H]2Cn3c(ccc(C4=CCCCC4)c3=O)[C@H]1N2CCc1ccccc1,nt,nt,164*,72,12,8,46*
O=C(Cc1ccccc1)N1CCCCN2[C@H](CO)[C@@H](c3ccc(C#CC4(O)CCCC4)cc3)[C@H]2C1,-3,0,88,nt,nt,nt,nt
COc1ccc(C#Cc2ccc([C@@H]3[C@H]4CN(C(=O)Cc5cccnc5)CCCCN4[C@H]3CO)cc2)cc1,-26,-8,99*,104*,78,22,106*
COC(=O)[C@@H]1[C@@H](CO)[C@@H]2Cn3c(ccc(-c4ccccc4)c3=O)[C@H]1N2CC1CCCCC1,-8,3,11,nt,nt,nt,nt
O=C(O)[C@H]1[C@H](CO)[C@H]2Cn3c(ccc(-c4cncnc4)c3=O)[C@@H]1N2C(=O)NC1CCCC1,10,-2,7,nt,nt,nt,nt
COC(=O)[C@H]1[C@H](CO)[C@H]2Cn3c(ccc(-c4ccncc4)c3=O)[C@@H]1N2S(=O)(=O)c1ccccc1F,9,-3,11,nt,nt,nt,nt
COc1ccc(C#Cc2ccc([C@@H]3[C@@H](CO)N4CCCCN(C(=O)Cc5ccncc5)C[C@@H]34)cc2)cc1,-75,28,117*,104*,76,21,102*
COC(=O)[C@@H]1[C@@H](CO)[C@@H]2Cn3c(ccc(-c4ccccc4)c3=O)[C@H]1N2CC1CCCC1,-14,-13,nt,nt,nt,nt,nt
COc1ccc(C#Cc2ccc([C@H]3[C@H]4CN(C(=O)Cc5cccnc5)CCCCN4[C@H]3CO)cc2)cc1,19,10,104*,104*,73,29,99*
COc1ccc(C#Cc2ccc([C@@H]3[C@@H](CO)N4CCCCN(C(=O)Cc5ccccc5)C[C@@H]34)cc2)cc1,-31,3,111*,90,104*,-1,103*
CCN1[C@@H]2c3ccc(-c4ccc(OC)cc4)c(=O)n3C[C@H]1[C@H](CO)[C@H]2C(=O)OC,nt,-3,-31,nt,nt,nt,nt
COc1ccc(C#Cc2ccc([C@H]3[C@@H](CO)N4CCCCN(C(=O)Cc5cccnc5)C[C@@H]34)cc2)cc1,-7,-14,125*,99*,103*,36*,86*
Cc1cccc(S(=O)(=O)N2[C@@H]3Cn4c(ccc(-c5cccc(F)c5)c4=O)[C@H]2[C@@H](C(=O)O)[C@@H]3CO)c1,3,0,-14,nt,nt,nt,nt
O=C(Cc1cccnc1)N1CCCCN2[C@H](CO)[C@@H](c3ccc(C#CC4(O)CCCC4)cc3)[C@@H]2C1,34,1,9,nt,nt,nt,nt
COc1ccc(C#Cc2ccc([C@@H]3[C@H]4CN(C(=O)Cc5ccncc5)CCCCN4[C@H]3CO)cc2)cc1,-59,49,106*,92,73,28,100*
COc1ccc(C#Cc2ccc([C@H]3[C@H](CO)N4CCCCN(C(=O)Cc5cccnc5)C[C@@H]34)cc2)cc1,-70,21,113*,106*,102*,43*,105*
COc1ccc(-c2ccc([C@H]3[C@H]4CN(C(=O)Cc5ccccc5)CCCCN4[C@H]3CO)cc2)cc1,-41,6,74,nt,nt,nt,nt
COc1ccc(-c2ccc([C@H]3[C@@H](CO)N4CCCCN(C(=O)Cc5ccncc5)C[C@H]34)cc2)cc1,-4,-5,88,nt,nt,nt,nt
COc1ccc(-c2ccc([C@@H]3[C@H](CO)N4CCCCN(C(=O)Cc5ccncc5)C[C@@H]34)cc2)cc1,-15,-4,99*,98*,62,1,29*
COC(=O)[C@@H]1[C@@H](CO)[C@@H]2Cn3c(ccc(-c4ccncc4)c3=O)[C@H]1N2S(=O)(=O)c1ccccc1C,8,1,-19,nt,nt,nt,nt
COc1ccc(C#Cc2ccc([C@@H]3[C@@H](CO)N4CCCCN(C(=O)Cc5cccnc5)C[C@@H]34)cc2)cc1,-20,-8,108*,113*,60,12,103*
COC(=O)[C@H]1[C@H](CO)[C@H]2Cn3c(ccc(/C=C/c4ccccc4)c3=O)[C@@H]1N2C(=O)C1CCC1,-1,3,19,nt,nt,nt,nt
SMILES,Pf Dd2 growth,C diff growth,T cruzi growth-1,T cruzi growth-2,T cruzi growth-3,3T3 cytotox,3T3 cytotox 2
COc1ccc(C#Cc2ccc([C@H]3[C@@H](CO)N4CCCCN(C(=O)Cc5cccnc5)C[C@H]34)cc2)cc1,-62,-4,115*,102*,85,46*,103*
O=C(Cc1ccccc1)N1CCCCN2[C@H](CO)[C@@H](c3ccc(-c4ccccc4)cc3)[C@@H]2C1,15,50,31,nt,nt,nt,nt
COc1ccc(-c2ccc3n(c2=O)C[C@@H]2[C@@H](CO)[C@H](C(=O)O)[C@H]3N2C(=O)c2ccccc2F)cc1,nt,-3,-5,nt,nt,nt,nt
CC=Cc1ccc2n(c1=O)C[C@@H]1[C@@H](CO)[C@H](C(=O)N(C)C)[C@H]2N1C (mixture of isomers),nt,-1,12,nt,nt,nt,nt
COc1ccc(C#Cc2ccc([C@H]3[C@@H](CO)N4CCCCN(C(=O)Cc5ccccc5)C[C@H]34)cc2)cc1,-71,-3,77,nt,nt,nt,nt
COC(=O)[C@H]1[C@H](CO)[C@H]2Cn3c(ccc(-c4cccnc4)c3=O)[C@@H]1N2CCc1ccccc1,-2,-3,20,nt,nt,nt,nt
CC=Cc1ccc2n(c1=O)C[C@H]1[C@H](CO)[C@@H](C(=O)OC)[C@@H]2N1CC1CCCC1 (mixture of isomers),4,0,nt,nt,nt,nt,nt
O=C(O)[C@@H]1[C@@H](CO)[C@@H]2Cn3c(ccc(-c4ccccc4)c3=O)[C@H]1N2CC1CCCCC1,8,0,97*,-17,8,-21,-6
COC(=O)[C@@H]1[C@@H](CO)[C@@H]2Cn3c(ccc(C4=CCCCC4)c3=O)[C@H]1N2CCc1ccccc1,3,1,47,nt,nt,nt,nt
C[C@H]1CN([C@@H](C)CO)C(=O)c2c(c3ccccc3n2C)-c2ccccc2CO[C@@H]1CN(C)C(=O)Oc1ccccc1,-60,3,nt,nt,nt,nt,nt
COC(=O)[C@H]1[C@H](CO)[C@H]2Cn3c(ccc(C4=CCCCC4)c3=O)[C@@H]1N2Cc1cccnc1,7,-2,21,nt,nt,nt,nt
O=C(Cc1ccccc1)N1CCCCN2[C@H](C1)[C@@H](c1ccc(C#Cc3ccccc3)cc1)[C@@H]2CO,-34,-2,115*,98*,73,?,103*
COC(=O)[C@@H]1[C@@H](CO)[C@@H]2Cn3c(ccc(-c4cccc(F)c4)c3=O)[C@H]1N2C(=O)CC1CC1,nt,-2,46,nt,nt,nt,nt
COc1ccc(C#Cc2ccc([C@H]3[C@@H](CO)N4CCCCN(C(=O)Cc5ccncc5)C[C@H]34)cc2)cc1,-69,0,109*,108*,86,23,106*
O=C(Cc1ccccc1)N1CCCCN2[C@H](C1)[C@H](c1ccc(C#Cc3ccccc3)cc1)[C@@H]2CO,-8,5,131*,104*,57,33,104*
